Binding signal data for ten sequences are collected here from publication PMC8384837, “Expanding the binding specificity for RNA recognition by a PUF domain”.

Common to all, as to test: yeast three-hybrid, YBZ-1, SC-Leu-His + 0.5 mM 3-AT, 4 days
Conditions in all cases: tags: N-Gal4 AD-HA kept; label: inside an RPR1-promoter hybrid RNA with tandem MS2 sites; ssRNA

One experiment concerns the target PUM1 PUF domain R8-RRG (Homo sapiens, UniProt Q14671 828-1176, N1122R;Y1123R;Q1126G). An outline of the steps:
(§1)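 A centromeric plasmid in strain YBZ-1 co-expressed Pumilio-1 PUF domain libraries, randomized at the three base-contacting residues of each repeat, with matching RNA elements; the strain carries a LexA–MS2 coat fusion and a HIS3 reporter. After four days on SC-Leu (input) or SC-Leu-His + 0.5 mM 3-AT (selection), the repeat regions were PCR-amplified and Illumina-sequenced. The interaction score is the log change in variant frequency from input to selection, using log2 and a pseudocount of 1 where absent.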

The next experiment has as its target PUM1 PUF domain R8-NWK (Homo sapiens, UniProt Q14671 828-1176, Y1123W;Q1126K). The procedure, abridged:
as §1

Another experiment addresses PUM1 PUF domain R5-QNS (Homo sapiens, UniProt Q14671 828-1176, C1007Q;R1008N;Q1011S). The procedure, abridged:
as §1

Another experiment concerns the target T1, PUM1 PUF domain R6-FWR (Homo sapiens, UniProt Q14671 828-1176, N1043F;Y1044W;Q1047R).
T1 sequence: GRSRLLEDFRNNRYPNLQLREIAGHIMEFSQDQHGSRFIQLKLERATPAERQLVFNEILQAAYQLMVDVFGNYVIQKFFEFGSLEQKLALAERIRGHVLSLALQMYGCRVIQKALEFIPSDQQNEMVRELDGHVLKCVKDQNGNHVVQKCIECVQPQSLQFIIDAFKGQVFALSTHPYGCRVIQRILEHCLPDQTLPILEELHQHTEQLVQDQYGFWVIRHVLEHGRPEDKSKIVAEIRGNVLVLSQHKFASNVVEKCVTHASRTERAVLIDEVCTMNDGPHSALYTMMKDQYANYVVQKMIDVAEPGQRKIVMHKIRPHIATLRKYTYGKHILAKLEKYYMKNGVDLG
An outline of the steps:
as §1

For the next experiment, the target named is T2, PUM1 PUF domain R6-HYR (Homo sapiens, UniProt Q14671 828-1176, N1043H;Q1047R).
T2 sequence: T1 sequence with F216H, W217Y
The procedure, abridged: as §1

The next experiment addresses PUM1 PUF domain R3-TRL (Homo sapiens, UniProt Q14671 828-1176, C935T;Q939L). An outline of the steps: as §1
Another experiment addresses PUM1 PUF domain R7-RPC (Homo sapiens, UniProt Q14671 828-1176, S1079R;N1080P;E1083C). An outline of the steps: as §1
In another experiment the target is PUM1 PUF domain R7-RGH (Homo sapiens, UniProt Q14671 828-1176, S1079R;N1080G;E1083H). An outline of the steps:
as §1

For another experiment, the target named is PUM1 PUF domain R3-SSK (Homo sapiens, UniProt Q14671 828-1176, C935S;R936S;Q939K). An outline of the steps:
as §1

Another experiment addresses PUM1 PUF domain R1-RVI (Homo sapiens, UniProt Q14671 828-1176, S863R;R864V;Q867I). The procedure, abridged: as §1

Substitutions are numbered along the chain they refer to.

Turning to “GGCUAGAACUAGUGGAUCCCCCGGCGCCCGGCGGCUCGAGCCCGGGUAAGCGUAAAUAGUCUGCAUGCCGCCGGGCGCCAUGCCUGCAGGUCGACUCUAGAAAACAUG”, the binding signal in the experiment with PUM1 PUF domain R8-RRG was 2.76 log2 enrichment (interaction score); with PUM1 PUF domain R8-NWK, 4.45 log2 enrichment (interaction score).

On to “GGCUAGAACUAGUGGAUCCCCCGGCGCCCGGCGGCUCGAGCCCGGGUAAGUGUUAAUAGUCUGCAUGCCGCCGGGCGCCAUGCCUGCAGGUCGACUCUAGAAAACAUG”, for which the binding signal with PUM1 PUF domain R5-QNS was 3.13 log2 enrichment (interaction score).

Take “GGCUAGAACUAGUGGAUCCCCCGGCGCCCGGCGGCUCGAGCCCGGGUAAGUGAAAAUAGUCUGCAUGCCGCCGGGCGCCAUGCCUGCAGGUCGACUCUAGAAAACAUG”: in the experiment with PUM1 PUF domain R6-FWR, the binding signal is 4.17 log2 enrichment (interaction score).

Consider “GGCUAGAACUAGUGGAUCCCCCGGCGCCCGGCGGCUCGAGCCCGGGUAAGUGUAAAUAGUCUGCAUGCCGCCGGGCGCCAUGCCUGCAGGUCGACUCUAGAAAACAUG”, for which the binding signal is 5.76 log2 enrichment (interaction score) with PUM1 PUF domain R6-HYR, 5.25 log2 enrichment (interaction score) with PUM1 PUF domain R6-FWR, 1.3 log2 enrichment (interaction score) in the experiment with PUM1 PUF domain R8-RRG and 2.97 log2 enrichment (interaction score) in the experiment with PUM1 PUF domain R3-TRL.

Turning to “GGCUAGAACUAGUGGAUCCCCCGGCGCCCGGCGGCUCGAGCCCGGGUAAGUUUAAAUAGUCUGCAUGCCGCCGGGCGCCAUGCCUGCAGGUCGACUCUAGAAAACAUG”, the binding signal with PUM1 PUF domain R7-RPC was 3.97 log2 enrichment (interaction score); with PUM1 PUF domain R7-RGH, 3.07 log2 enrichment (interaction score).

Turning to “GGCUAGAACUAGUGGAUCCCCCGGCGCCCGGCGGCUCGAGCCCGGGUAAGUGUAAUUAGUCUGCAUGCCGCCGGGCGCCAUGCCUGCAGGUCGACUCUAGAAAACAUG”, the binding signal with PUM1 PUF domain R3-SSK was 2.9 log2 enrichment (interaction score); in the experiment with PUM1 PUF domain R3-TRL it was 0.95 log2 enrichment (interaction score).

As to “GGCUAGAACUAGUGGAUCCCCCGGCGCCCGGCGGCUCGAGCCCGGGUAAGUGUAAAUCGUCUGCAUGCCGCCGGGCGCCAUGCCUGCAGGUCGACUCUAGAAAACAUG”, the binding signal with PUM1 PUF domain R1-RVI is 2.84 log2 enrichment (interaction score).

Turning to “GGCUAGAACUAGUGGAUCCCCCGGCGCCCGGCGGCUCGAGCCCGGGUAAGUGUAAGUAGUCUGCAUGCCGCCGGGCGCCAUGCCUGCAGGUCGACUCUAGAAAACAUG”, the binding signal in the experiment with PUM1 PUF domain R3-SSK is 2.38 log2 enrichment (interaction score).

For “GGCUAGAACUAGUGGAUCCCCCGGCGCCCGGCGGCUCGAGCCCGGGUAAGUCUAAAUAGUCUGCAUGCCGCCGGGCGCCAUGCCUGCAGGUCGACUCUAGAAAACAUG”, the binding signal in the experiment with PUM1 PUF domain R7-RPC is 0.8 log2 enrichment (interaction score); with PUM1 PUF domain R7-RGH, 1.99 log2 enrichment (interaction score).

Take “GGCUAGAACUAGUGGAUCCCCCGGCGCCCGGCGGCUCGAGCCCGGGUAAGUGUAAAUUGUCUGCAUGCCGCCGGGCGCCAUGCCUGCAGGUCGACUCUAGAAAACAUG”: the binding signal in the experiment with PUM1 PUF domain R1-RVI is 2.56 log2 enrichment (interaction score).
